Our source for the composite z-score and z-score values is PubChem BioAssay.

Activity calls are given as the source filed them. Unless noted, how the calls were made is not given here.

Experiment [1] relates to Wnt5a (protein binding on small-molecule microarray). The experiment is described as follows: Wnt5a binders on small-molecule microarray, primary screen, biophysical, 635/667 nm fluorescence (AID 1142).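 Further: fluorescence read at 667 nm with signal to noise per printed feature.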 As to conditions: 635 nm fluorescence, higher = more signal.
Experiment [2] in a line: cell viability in Huh7 cells, primary screen, cytotoxicity control for HCV replication inhibitor project, CellTiter-Glo luminescence, basal, 48 h (AID 1143).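 Further: Huh7 hepatoma cells carrying a hepatitis C replication reporter with no stimulus; test concentration not given here.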 As to conditions: Huh7 HCV replicon, higher = more signal, called active from +8 up or from −8 down.
Experiment [3] can be described thus: P. aeruginosa biofilm formation inhibitors, primary screen, PAO1 strain, BacTiter-Glo luminescence, LB-PBS (AID 1144). The conditions noted are these: 12 h, higher = more signal.
Experiment [4] is described as follows: CREB reporter modulators without forskolin, primary screen, cell-based, PC12, CRE-LacZ reporter, unstimulated (AID 1145). The conditions noted are these: no forskolin, luminescence, 4.5 h, higher = more signal, called active from +8 up or from −8 down.
Experiment [5] in a line: CREB reporter modulators under forskolin, primary screen, cell-based, PC12, CRE-LacZ reporter, forskolin-stimulated (AID 1146).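 Further: PC12 cells with 6xCRE LacZ reporter stimulated by forskolin 10 µM; beta-galactosidase reporter signal reflecting CREB driven transcription.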 As to conditions: luminescence, 4.5 h, higher = more signal, called active from +8 up or from −8 down.
The target of experiment [6] is Streptavidin (Streptomyces avidinii) (UniProt P22629). Kind of experiment: streptavidin binders on small-molecule microarray, primary screen, artefact control for SMM compound annotation, biophysical, 635/667 nm fluorescence (AID 1147).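 Further: signal reflects streptavidin binding to arrayed compounds as a control protein.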 As to conditions: streptavidin binding, higher = more signal.
Streptavidin (Streptomyces avidinii), sequence (P22629 whole entry, looked up): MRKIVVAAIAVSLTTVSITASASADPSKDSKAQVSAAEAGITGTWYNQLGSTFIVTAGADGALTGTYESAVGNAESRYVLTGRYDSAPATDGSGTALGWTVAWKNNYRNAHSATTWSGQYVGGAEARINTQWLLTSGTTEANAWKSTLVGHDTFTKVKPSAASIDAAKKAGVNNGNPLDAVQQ
A short description of experiment [7]: small-molecule binders of probe aInhba, primary screen, biochemical, small-molecule microarray, 635/667 nm fluorescence (AID 1148).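 Further: score merges 667nm spot fluorescence with signal-to-noise for antibody binding to printed compounds.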 As to conditions: higher = more signal.
Experiment [8] addresses Torsin-1A (Homo sapiens) (UniProt O14656). The experiment is described as follows: torsin A binders from cell lysate, primary screen, small-molecule microarray, wild-type, 635/667 nm (AID 1149). As to conditions: COS7 hTOR1A-WT lysate, 635 nm fluorescence, higher = more signal.
For experiment [9] the target is unchanged. The experiment is described as follows: small-molecule binders of mutant TOR1A in lysate, primary screen, cell lysate, small-molecule microarray, COS7 lysate, 635/667 nm fluorescence (AID 1150).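 Further: score pools 667 nm emission and signal to noise measuring lysate protein binding.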 The conditions noted are these: COS7 hTOR1A mutant lysate, 635 nm fluorescence, higher = more signal.
For experiment [10], the system named is Sonic hedgehog protein (Shh). The experiment is described as follows: small-molecule binders of Shh protein, primary screen, biochemical, small-molecule microarray, 635/667 nm fluorescence (AID 1151).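 Further: Shh protein binding to compounds spotted on small-molecule microarray slides; score combines spot fluorescence intensity with signal-to-noise across triplicate slides.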 As to conditions: small-molecule microarray binding, 635 nm fluorescence; higher = more signal.

Torsin-1A (Homo sapiens), sequence (O14656 whole entry, looked up): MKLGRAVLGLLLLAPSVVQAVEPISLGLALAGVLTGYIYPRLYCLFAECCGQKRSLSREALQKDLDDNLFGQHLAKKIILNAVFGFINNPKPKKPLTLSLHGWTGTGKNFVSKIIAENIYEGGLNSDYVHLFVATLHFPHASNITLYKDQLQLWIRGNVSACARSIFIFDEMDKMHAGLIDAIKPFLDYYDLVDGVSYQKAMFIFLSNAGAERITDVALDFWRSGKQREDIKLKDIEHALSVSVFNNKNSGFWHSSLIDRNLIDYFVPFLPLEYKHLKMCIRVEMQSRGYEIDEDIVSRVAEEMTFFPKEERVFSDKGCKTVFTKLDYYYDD

As for `COc1ccc([Si](C)(C)[C@H]2[C@H](CCn3cc(CCO)nn3)O[C@@]3(C(=O)N(Cc4cccc(N5C(=O)c6cccc7cccc5c67)c4)c4ccccc43)[C@@H]2C)cc1`, the composite z-score is 0.16 in experiment [1]; 0.99 in [6]; -0.018 in experiment [7]; 1.33 with Torsin-1A (Homo sapiens) [8]; 1.22 in the experiment with Torsin-1A (Homo sapiens) [9]; 1.37 in experiment [10]. In addition, the z-score was -7.3 (inactive) in experiment [2], -1.11 (inactive) in experiment [3], 11 (active) in experiment [4] and -1.3 (inactive) in [5].

In the case of `C=C(COC)/C(=C/C[C@@H](OC(=O)c1ccncc1)c1cccc(OCCO)c1)c1cc(C(=O)OC)ccc1OC`, the composite z-score in experiment [1] is 0.996; in experiment [6], -0.0673; in [7], 0.709; with Torsin-1A (Homo sapiens) [8] it was 2.64; with Torsin-1A (Homo sapiens) [9], 1.49; in experiment [10], 2.11. Further, the z-score is -8.13 (active) in [2], -0.0417 (inactive) in [3], 23.7 (active) in [4] and -0.376 (inactive) in experiment [5].

For `CC1C=C(CCCO)C=C(C(=O)OCCS(C)(=O)=O)C(C(=O)OCCS(C)(=O)=O)=CN1Cc1cccc(OC(F)(F)F)c1` (stereo not given), the composite z-score in [1] is 0.0382; in experiment [6] it was 1.28; in [7] it was 0.288; in the experiment with Torsin-1A (Homo sapiens) [8], 0.887; with Torsin-1A (Homo sapiens) [9], 0.893; in experiment [10] it was -0.0368. Also, the z-score is -0.911 (inactive) in experiment [2], -0.846 (inactive) in [3], -0.364 (inactive) in [4] and 0.56 (inactive) in experiment [5].

As for `C/C=C/[C@@H](CCn1cc([C@H](O)c2ccccc2)nn1)[Si](C)(C)c1ccc(OC)cc1`, the composite z-score is 0.303 in [1]; -0.514 in experiment [6]; -0.253 in [7]; 0.154 with Torsin-1A (Homo sapiens) [8]; -0.575 in the experiment with Torsin-1A (Homo sapiens) [9]; -0.0723 in [10]. In addition, the z-score in experiment [2] was -3.67 (inactive); in experiment [3] it was 0.214 (inactive); in experiment [4] it was 3.3 (inactive); in [5], 0.128 (inactive).

Regarding `COCCOC(=O)N1C(=O)[C@@]2(c3cc(C#CC4(O)CCCCCC4)ccc31)[C@H](C(=O)N1CCc3cc(OC)c(OC)cc3C1)[C@H]1C(=O)O[C@H](c3ccccc3)[C@H](c3ccccc3)N1[C@@H]2c1ccccc1OCCO`, the composite z-score in experiment [1] came out at 0.855; in [6], 0.149; in [7], 0.448; with Torsin-1A (Homo sapiens) [8] it was 0.0869; with Torsin-1A (Homo sapiens) [9], 0.326; in experiment [10], 1.29. Besides, the z-score was -2.18 (inactive) in [2], 1.66 (inactive) in experiment [3], 0.0736 (inactive) in experiment [4] and 3.93 (inactive) in [5].

As for `C[N+](C)(C)CCCC[C@@H]1NC(=O)[C@H]2C[C@@H](C(=O)NCCCCCCN)[C@@H](c3cccc(OCCO)c3)N2C1=O`, the composite z-score in [1] was 0.693; in experiment [6] it was 1.65; in [7], 0.794; with Torsin-1A (Homo sapiens) [8], 1.33; with Torsin-1A (Homo sapiens) [9] it was 1.25; in experiment [10], 2.04. Moreover, the z-score was 0.0395 (inactive) in experiment [2], 0.406 (inactive) in [3], -0.809 (inactive) in [4] and -0.254 (inactive) in experiment [5].

Consider `C[C@H]1NC(=O)C([C@@H](C)OCc2ccccc2)NC(=O)[C@@]23C(=O)N[C@@H](Cc4ccccc4)C2[C@H](C)[C@@]2(C)O[C@H]2C3/C=C/CC/C=C/CNC1=O` (stereo not given in full), for which the composite z-score was -0.108 in experiment [1]; -0.0311 in experiment [6]; -0.122 in experiment [7]; -0.0252 in the experiment with Torsin-1A (Homo sapiens) [8]; 0.212 with Torsin-1A (Homo sapiens) [9]; 0.778 in [10]. Moreover, the z-score in experiment [2] is -1.24 (inactive); in experiment [3], 1.27 (inactive); in experiment [4] it was 4.21 (inactive); in experiment [5], -1.16 (inactive).

Turning to `NCCCCCCNC(=O)[C@H]1C[C@H]2C(=O)N3CCC[C@H]3C(=O)N2[C@H]1c1ccc(O)cc1`, the composite z-score in experiment [1] worked out at 0.214; in experiment [6], 0.0381; in experiment [7] it was 0.0047; with Torsin-1A (Homo sapiens) [8], 0.624; with Torsin-1A (Homo sapiens) [9] it was 0.553; in experiment [10], 1.86. Further, the z-score is -0.734 (inactive) in experiment [2], 0.131 (inactive) in experiment [3], 0.0084 (inactive) in experiment [4] and -0.27 (inactive) in experiment [5].

For the molecule `O=c1c2ccc(Br)cc2nc(-c2ccccc2)n1Cc1cccc(O)c1`, the composite z-score in experiment [1] worked out at 0.153; in [6] it was 0.669; in experiment [7], 0.229; in the experiment with Torsin-1A (Homo sapiens) [8] it was 1.45; with Torsin-1A (Homo sapiens) [9] it was 1.88; in experiment [10], 0.332. The z-score in experiment [2] is -0.913 (inactive); in [3], 0.32 (inactive); in experiment [4], 0.272 (inactive); in experiment [5], -1.17 (inactive).

For the molecule `OCc1ccc(-c2cc[n+](Cc3cccc(OC(F)(F)F)c3)cc2)cc1`, the composite z-score in experiment [1] is 0.252; in [6] it was 1.24; in [7], -0.0221; in the experiment with Torsin-1A (Homo sapiens) [8], 1.18; with Torsin-1A (Homo sapiens) [9] it was 1.12; in [10] it was 1.98. In addition, the z-score in [2] was -1.64 (inactive); in experiment [3], -0.473 (inactive); in experiment [4] it was -0.374 (inactive); in experiment [5] it was -0.119 (inactive).

Consider `COCCCNC(=O)[C@@H]1c2ccccc2C(=O)N(c2ccc(C)cn2)[C@H]1c1ccc(CO)cc1`, for which the composite z-score in experiment [1] is -1.53; in experiment [6], -1.6; in experiment [7], -0.159; in the experiment with Torsin-1A (Homo sapiens) [8] it was -2.83; with Torsin-1A (Homo sapiens) [9], -2.65; in [10] it was -1.2. In addition, the z-score in experiment [2] was -0.17 (inactive); in [3], -0.894 (inactive); in experiment [4], -0.374 (inactive); in experiment [5], -0.563 (inactive).

As to `C=C[C@@H](O)[C@H]1CC(c2ccccc2)=NO1`, the composite z-score is -0.184 in [1]; 0.174 in experiment [6]; -0.183 in [7]; 0.154 with Torsin-1A (Homo sapiens) [8]; 0.334 with Torsin-1A (Homo sapiens) [9]; -0.18 in experiment [10]. The z-score in [2] was 0.0011 (inactive); in experiment [3] it was 0.15 (inactive); in [4], 1.03 (inactive); in experiment [5] it was 0.167 (inactive).

With `C=CCC(OC(C)=O)[C@@H]1[C@@H](N(Cc2ccc(-c3cccc(C(F)(F)F)c3)o2)C(=O)c2cccc3ccccc23)c2cc(OCCCO)ccc2N1C(=O)c1ccc(-c2ccccc2)cc1` (stereo not given in full), the composite z-score in experiment [1] is 0.0391; in [6] it was 0.0133; in experiment [7], -0.0112; in the experiment with Torsin-1A (Homo sapiens) [8] it was 0.1; with Torsin-1A (Homo sapiens) [9] it was -0.138; in [10], 1.06. The z-score is -1.63 (inactive) in experiment [2], 0.595 (inactive) in experiment [3], -0.272 (inactive) in [4] and -0.262 (inactive) in experiment [5].

Turning to `COc1ccc(CCNC(=O)[C@@H]2c3ccccc3C(=O)N(Cc3ccccc3C(F)(F)F)[C@H]2c2ccc(CO)cc2)cc1`, the composite z-score in experiment [1] is -0.189; in [6], -0.752; in experiment [7], -0.168; with Torsin-1A (Homo sapiens) [8], -1.27; with Torsin-1A (Homo sapiens) [9] it was 0.714; in [10] it was -0.25. In addition, the z-score in experiment [2] was -2.64 (inactive); in [3], -0.984 (inactive); in experiment [4] it was -0.295 (inactive); in experiment [5] it was -0.132 (inactive).
